Experiment [1] concerns Plasmodium falciparum Sir2 (PF13_0152, Sir2A). In words: Plasmodium falciparum Sir2A binding compounds – biochemical, small-molecule microarray, 635 nm fluorescence, primary screen (AID 1098).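 Note: score merges spot fluorescence intensity with its signal-to-noise ratio.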 The following applies: fluorescence 635 nm, higher = more signal.
Experiment [2] can be described thus: probe aDKK1 binding to arrayed compounds – biochemical, biotinylated probe, 635/667 nm fluorescence, primary screen (AID 1099).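 Note: score merges 667nm spot fluorescence with signal to noise across triplicate slides; reference of the scale not given here.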 The following applies: small-molecule microarray, higher = more signal.
Experiment [3] is described as follows: probe aCHRDL2 binding to arrayed compounds – biochemical, biotinylated probe, 635/667 nm fluorescence, primary screen (AID 1100). The following applies: small-molecule microarray, higher = more signal.
Experiment [4] can be described thus: change in splice reporter luminescence, either direction, cell-based, HEK293, spliceosome inhibition project, primary screen (AID 1101).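 Note: HEK293 cells carrying a splicing-competent luciferase reporter gene; test concentration not given here.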 The following applies: HEK293 splicing luciferase reporter, 24 h, higher = more signal, called active from +8 up or from −8 down. A general note: Reporter assays use an easily measured gene product as a stand-in for the process of interest.

Experiment [5] has as its target Fibroblast growth factor 10 (Homo sapiens) (UniProt O15520). In words: compounds binding fibroblast growth factor 10 – biochemical, small-molecule microarray, 635 nm fluorescence, primary screen (AID 1102). The following applies: FGF10 binding, fluorescence 635 nm, higher = more signal.
For experiment [6], the system named is glycogen synthase kinase-3 (GSK3A per assay name; protocol says GSK3B). In words: compounds binding glycogen synthase kinase-3 – biochemical, small-molecule microarray, 635 nm fluorescence, GSK3A, primary screen (AID 1103). Note: the record names both GSK3A and GSK3B. The following applies: fluorescence 635 nm, higher = more signal.
Experiment [7] has as its target Epidermal growth factor receptor (Homo sapiens) (UniProt P00533). In words: compounds binding epidermal growth factor receptor – biochemical, small-molecule microarray, 635 nm fluorescence, primary screen (AID 1104).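 Note: score merges 667 nm emission intensity with spot signal to noise over triplicate slides.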 The following applies: EGFR binding, higher = more signal.
Experiment [8] addresses Follistatin-related protein 3 (Homo sapiens) (UniProt O95633). In words: compounds binding follistatin-related protein 3 – biochemical, small-molecule microarray, 635 nm fluorescence, primary screen (AID 1105).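 Note: score merges emission near 667 nm and signal to noise per printed spot across three slides.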 The following applies: FSTL3 binding, higher = more signal.
For experiment [9], the target named is Dickkopf-related protein 1 (Homo sapiens) (UniProt O94907). In words: small molecules binding DKK1 protein – biochemical, small-molecule microarray, 635 nm fluorescence scan, primary screen (AID 1106).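 Note: score merges emission near 667 nm with signal to noise over three replicate slides.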 The following applies: higher = more signal.
Experiment [10] relates to Inhibin beta A chain (activin A). In words: small molecules binding activin A – biochemical, small-molecule microarray, 635 nm fluorescence scan, primary screen (AID 1107).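 Note: mouse activin A protein probed at 4.33 µg/mL on printed slides; score merges bound-protein fluorescence near 667 nm with spot signal-to-noise.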 The following applies: INHBA, higher = more signal.

Calls of active or inactive are those of the source.

Epidermal growth factor receptor (Homo sapiens), sequence (P00533 whole entry, looked up): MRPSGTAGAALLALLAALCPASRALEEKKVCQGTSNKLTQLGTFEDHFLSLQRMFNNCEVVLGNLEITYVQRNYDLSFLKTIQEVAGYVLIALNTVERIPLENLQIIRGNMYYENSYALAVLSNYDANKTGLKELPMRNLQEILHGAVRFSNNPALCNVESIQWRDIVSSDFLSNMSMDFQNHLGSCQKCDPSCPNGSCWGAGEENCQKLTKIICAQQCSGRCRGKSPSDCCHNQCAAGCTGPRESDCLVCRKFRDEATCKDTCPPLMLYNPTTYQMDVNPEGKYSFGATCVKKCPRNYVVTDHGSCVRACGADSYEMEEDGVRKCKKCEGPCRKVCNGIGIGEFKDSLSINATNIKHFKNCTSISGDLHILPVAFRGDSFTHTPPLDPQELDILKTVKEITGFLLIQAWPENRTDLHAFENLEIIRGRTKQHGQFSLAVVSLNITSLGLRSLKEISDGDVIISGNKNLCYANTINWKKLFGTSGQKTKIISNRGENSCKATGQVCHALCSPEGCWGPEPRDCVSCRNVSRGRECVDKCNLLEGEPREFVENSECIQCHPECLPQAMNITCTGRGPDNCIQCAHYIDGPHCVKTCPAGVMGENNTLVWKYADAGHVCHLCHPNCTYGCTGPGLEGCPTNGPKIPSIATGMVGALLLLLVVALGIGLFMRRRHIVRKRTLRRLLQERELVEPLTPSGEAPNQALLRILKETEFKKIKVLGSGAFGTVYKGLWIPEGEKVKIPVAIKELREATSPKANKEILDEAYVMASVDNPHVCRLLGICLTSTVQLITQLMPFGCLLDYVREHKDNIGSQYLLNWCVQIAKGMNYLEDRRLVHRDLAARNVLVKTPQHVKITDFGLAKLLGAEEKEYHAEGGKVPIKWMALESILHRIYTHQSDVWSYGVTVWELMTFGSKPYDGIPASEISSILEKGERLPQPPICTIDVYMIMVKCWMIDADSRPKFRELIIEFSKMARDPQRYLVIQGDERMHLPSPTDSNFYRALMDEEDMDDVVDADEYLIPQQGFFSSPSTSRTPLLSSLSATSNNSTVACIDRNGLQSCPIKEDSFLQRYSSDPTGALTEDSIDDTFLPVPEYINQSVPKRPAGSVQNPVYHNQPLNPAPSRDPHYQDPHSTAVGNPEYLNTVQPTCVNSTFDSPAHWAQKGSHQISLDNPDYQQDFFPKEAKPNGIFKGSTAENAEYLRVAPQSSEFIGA
Fibroblast growth factor 10 (Homo sapiens), sequence (O15520 whole entry, looked up): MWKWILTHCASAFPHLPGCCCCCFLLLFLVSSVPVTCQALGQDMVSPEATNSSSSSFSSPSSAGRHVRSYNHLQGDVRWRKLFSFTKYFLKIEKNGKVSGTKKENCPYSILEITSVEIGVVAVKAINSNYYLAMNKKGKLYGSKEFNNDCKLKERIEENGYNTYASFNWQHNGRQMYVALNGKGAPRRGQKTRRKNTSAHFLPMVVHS
Follistatin-related protein 3 (Homo sapiens), sequence (O95633 whole entry, looked up): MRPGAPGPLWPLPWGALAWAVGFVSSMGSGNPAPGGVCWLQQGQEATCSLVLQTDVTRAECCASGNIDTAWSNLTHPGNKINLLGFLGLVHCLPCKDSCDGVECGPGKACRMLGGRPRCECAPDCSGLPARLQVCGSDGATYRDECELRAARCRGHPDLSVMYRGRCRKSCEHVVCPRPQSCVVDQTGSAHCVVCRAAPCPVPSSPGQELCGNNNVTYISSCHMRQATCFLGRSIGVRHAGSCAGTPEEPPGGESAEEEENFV
Dickkopf-related protein 1 (Homo sapiens), sequence (O94907 whole entry, looked up): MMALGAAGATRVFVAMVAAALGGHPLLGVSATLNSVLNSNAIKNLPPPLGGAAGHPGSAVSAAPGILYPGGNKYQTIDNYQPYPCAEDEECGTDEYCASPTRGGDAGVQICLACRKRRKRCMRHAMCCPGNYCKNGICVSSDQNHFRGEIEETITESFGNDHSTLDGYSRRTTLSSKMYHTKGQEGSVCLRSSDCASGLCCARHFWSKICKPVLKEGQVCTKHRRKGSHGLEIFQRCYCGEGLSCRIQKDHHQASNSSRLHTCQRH

In the case of `CN1C(=O)C2CC=C(C3=CCO[C@@H]3[C@H]3CCCN3S(=O)(=O)c3ccccc3[N+](=O)[O-])CC2C1=O` (stereo not given in full), the composite z-score was 1.11 in experiment [1]; -0.22 in experiment [2]; -0.193 in experiment [3]; 0.447 in experiment [5]; -0.12 in experiment [6]; -0.141 in [7]. In addition, the composite z-score in [8] is -0.59; in [9], -0.261; in experiment [10], 0.666. In addition, the z-score in experiment [4] was 0.129 (inactive).

As to `CN1C2C=C(c3ccc(CO)cc3)C(C3C(=O)N(C(N)=O)C(=O)C32)C1C1CC1` (stereo not given), the composite z-score was 0.261 in experiment [1]; -0.202 in [2]; 0.0427 in experiment [3]; -0.241 in experiment [5]; -0.32 in experiment [6]; -0.127 in experiment [7]. Also, the composite z-score in experiment [8] was -0.722; in experiment [9], -0.188; in experiment [10], -0.586. For the same compound, the z-score in [4] was 0.0567 (inactive).

On to `C=C(COC)/C(=C/C[C@@H](OC(C)=O)c1cccc(OCCO)c1)c1cnc2ccccc2c1`, for which the composite z-score is -0.219 in experiment [1]; 0.15 in experiment [2]; 0.322 in experiment [3]; 1.56 in experiment [5]; 0.917 in experiment [6]; 1.26 in experiment [7]. Further, the composite z-score in [8] was found to be 1.55; in [9], 1.02; in experiment [10] it was 1.93. The z-score in experiment [4] is -0.302 (inactive).

Turning to `COC(=O)c1c2oc(c1C(=O)OC)C(=O)N[C@H](Cc1ccccc1)Cn1cc(nn1)C1(CCCCC1)NC(=O)N[C@H](CO)CC2`, the composite z-score in experiment [1] is 0.569; in experiment [2], -0.177; in [3], -0.279; in [5], 0.495; in experiment [6] it was -0.528; in experiment [7] it was -0.857. Further, the composite z-score was -0.409 in experiment [8], -0.2 in experiment [9] and 0.116 in [10]. In addition, the z-score in experiment [4] is -0.168 (inactive).

With `O=C1C2C=CC(C(O)C3CCCCC3)N(Nc3ccccc3F)C2C(=O)N1c1ccccc1` (stereo not given), the composite z-score turned out to be 1.12 in [1]; 1.15 in experiment [2]; 0.95 in experiment [3]; 0.873 in experiment [5]; 1.29 in [6]; 0.157 in [7]. Besides, the composite z-score in experiment [8] is 1.08; in experiment [9], -0.498; in [10], 1.1. For the same compound, in experiment [4], the z-score was -0.505 (inactive).

Regarding `CCOC(=O)C[C@H]1[C@H](OC(=O)c2ccccc2-c2ccccc2)[C@@H](NC(=O)CC(C)C)c2cc(OCCCO)ccc2N1C(=O)c1ccccc1`, the composite z-score was 0.461 in experiment [1]; -0.28 in experiment [2]; -0.56 in [3]; 0.625 in experiment [5]; 0.211 in [6]; 0.405 in [7]. Besides, the composite z-score in [8] was 1.26; in experiment [9] it was 0.523; in experiment [10] it was -0.105. Further, in [4], the z-score is -0.739 (inactive).

`COc1ccc([Si](C)(C)[C@@H]2[C@@H](CC(=O)N3Cc4ccccc4C[C@H]3CO)O[C@]3(C(=O)N(Cc4ccc(I)cc4)c4ccccc43)[C@H]2C)cc1`: the composite z-score in [1] is 0.458; in experiment [2], -0.128; in [3], -0.357; in [5], 1.12; in experiment [6], 0.66; in experiment [7] it was 1.22. Also, the composite z-score is 1.36 in experiment [8], 1.45 in [9] and 1.52 in experiment [10]. Moreover, the z-score in experiment [4] is -1.36 (inactive).

As to `COCCOC(=O)N1C(=O)[C@@]2(c3cc(C#CCC(C(=O)OC)C(=O)OC)ccc31)[C@H](C(N)=O)[C@H]1C(=O)O[C@H](c3ccccc3)[C@H](c3ccccc3)N1[C@@H]2c1ccccc1OCCO`, the composite z-score in [1] was 0.997; in [2], -0.202; in experiment [3] it was -0.129; in experiment [5], 1.37; in [6] it was 1.31; in [7], 0.958. Further, the composite z-score in experiment [8] amounted to 1.09; in experiment [9] it was 0.47; in [10], 0.486. Besides, the z-score in [4] is -1.32 (inactive).

For `COc1c(C)cc(-c2cc3c(c(CCc4ccccc4)n2)[Si](C(C)C)(C(C)C)O[C@H]3c2ccccc2)cc1C`, the composite z-score in experiment [1] was 0.994; in experiment [2], -0.137; in experiment [3], -0.169; in [5], -0.168; in [6], -0.914; in experiment [7] it was -0.275. Moreover, the figures for the composite z-score in [8], in experiment [9] and in [10] were -0.257, -0.204 and -0.0185, respectively. In experiment [4], the z-score is -1.48 (inactive).

With `[N-]=[N+]=NCc1ccccc1[C@H]1OC(c2ccc(OCCCO)cc2)=N[C@@]1(Cc1ccccc1N=[N+]=[N-])C(=O)N1CCOCC1`, the composite z-score is 1.02 in [1]; 0.596 in [2]; 0.828 in experiment [3]; 0.458 in [5]; 1.1 in experiment [6]; -0.292 in experiment [7]. The composite z-score is 0.29 in experiment [8], -0.287 in experiment [9] and 0.594 in experiment [10]. Also, the z-score in [4] is -0.1 (inactive).

Consider `CC[C@@H](O[Si](C#C[Si](C(C)C)(C(C)C)C(C)C)(C(C)C)C(C)C)c1cn(Cc2cccc(Cl)c2)nn1`, for which the composite z-score in experiment [1] was 0.433; in experiment [2], -0.0597; in experiment [3], -0.3; in experiment [5] it was 0.418; in [6], 0.791; in experiment [7] it was 0.293. The results for the composite z-score in experiment [8], in [9] and in experiment [10] were 0.775, 0.388 and 0.232, respectively. Further, the z-score in experiment [4] is 0.453 (inactive).
